This passage reports AC50 and outcome results from PubChem BioAssay (EPA / NIEHS).

Structures are written as SMILES. Records with an inconclusive call do not appear. The source holds several records for some structures; these can differ, active in one and inactive in another. Activity calls are given as the source filed them. The calls were made as follows: active = hit-call score of the fitted dose curve at least 0.9, where 1 is the maximum; inconclusive = response in the unintended direction; inactive = score below 0.9.

Sequence of Nuclear receptor subfamily 1 group I member 2 (Homo sapiens) (O75469 whole entry, looked up): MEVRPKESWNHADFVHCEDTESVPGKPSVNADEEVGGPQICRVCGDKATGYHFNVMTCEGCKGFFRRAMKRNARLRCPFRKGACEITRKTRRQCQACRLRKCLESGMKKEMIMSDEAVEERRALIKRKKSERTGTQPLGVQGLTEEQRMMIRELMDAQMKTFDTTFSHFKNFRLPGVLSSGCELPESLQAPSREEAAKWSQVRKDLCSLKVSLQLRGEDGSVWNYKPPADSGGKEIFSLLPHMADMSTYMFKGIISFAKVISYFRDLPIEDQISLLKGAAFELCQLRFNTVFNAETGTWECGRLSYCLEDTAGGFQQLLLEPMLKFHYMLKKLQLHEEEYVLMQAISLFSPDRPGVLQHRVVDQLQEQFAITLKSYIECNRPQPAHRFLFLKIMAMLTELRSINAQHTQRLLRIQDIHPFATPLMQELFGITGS

The target of this assay is Nuclear receptor subfamily 1 group I member 2 (Homo sapiens) (UniProt O75469). Kind of assay: ATG_PXR_TRANS: Attagene TRANS-FACTORIAL HepG2 Assay for human Pregnane X Receptor (PXR) (AID 2283008). Here is the method:
ATG_TRANS is a cell-based, multiplexed-readout assay that uses HepG2, a human liver cell line, with measurements taken at 24 hours after chemical dosing in a 24-well plate.ATG_PXR_TRANS is one of 30 assay component(s) measured or calculated from the ATG_TRANS assay. It is designed to make measurements of mRNA induction, a form of inducible reporter, as detected with fluorescence intensity signals by Reverse transcription polymerase chain reaction (RT-PCR) and Capillary electrophoresis technology.Data from the assay component ATG_PXR_TRANS was analyzed into 1 assay endpoint. This assay endpoint, ATG_PXR_TRANS, was analyzed in the positive analysis fitting direction relative to DMSO as the negative control and baseline of activity. Using a type of inducible reporter, measures of mRNA for gain-of-signal activity can be used to understand the reporter gene at the transcription factor-level as they relate to the gene NR1I2. Furthermore, this assay endpoint can be referred to as a primary readout, because this assay has produced multiple assay endpoints where this one serves a reporter gene function. To generalize the intended target to other relatable targets, this assay endpoint is annotated to the nuclear receptor intended target family, where the subfamily is non-steroidal.
Human liver HepG2 cells are transiently transfected with multiple reporter transcription units (MRTUs) in 6-well plates using FuGene 6 reagent (Roche; 3 ml FuGene/1 mg DNA). The MRTU constructs are regulated by a cis-regulating element (promoter). […] A major difference between the CIS and TRANS system is that in CIS activities of endogenous TFs are measured, whereas the TRANS assay evaluates changes in activities of exogenous, chimeric NR-Gal4 proteins. […] At the end of 24 hour incubation, total RNA was isolated using TriZol reagent (Invitrogen). The isolated RNA is then reverse-transcribed using oligo(dT) primer and Mo-MLV reverse transcriptase (Invitrogen) with DNAse I (Ambion) treatment for 30 min. The one-tenth of the produced cDNA was amplified by PCR using Taq DNA polymerase (Invitrogen) and two reporter sequence-specific primers. The PCR products were fluorescently labeled by primer extension with 6-arboxyfluorescein (6-FAM) 5'-labeled reporter sequence-specific primer (2 min at 95 C, 20 s at 68 C and 10 min at 72 C) and these products were digested with 5U of HpaI (New England Biolabs) for 2h at 37 C. The fragments were purified using Qiaquick PCR columns (Qiagen), analyzed on an ABI 3130xL genetic analyzer (Applied Biosystems) with peak positions identified by using a set of X-rhodamine (ROX)-labeled MapMarker1000 molecular weight standards (BioVentures). The raw capillary electrophoresis data was processed using Attagraph software (Attagene).
Turning to `C=CCc1ccc(OC)c(OC)c1`, the AC50 was 28.8 µM (active).

In the case of `CN(C)CCCN(C)CCCN(C)C`, the outcome was inactive.

Take `CC(=O)CC(c1ccccc1)c1c(O)c2ccccc2oc1=O` (stereo not given): the compound was classed as inactive.

For `COc1ccc(OC(F)(F)F)cc1CN[C@H]1CCCN[C@H]1c1ccccc1`, the half-maximal activity concentration (AC50) was 2.95 µM (active).

Regarding `CC(C)(O)c1ccc(CNC(=O)c2cccnc2Oc2ccc(F)cc2)cc1`, the AC50 is 2.33 µM (active).

On to `CSc1ccc(Oc2ccc(S(N)(=O)=O)cc2CN(C)C)cc1C`, for which the AC50 is 2.31 µM (active).

For the compound `Cn1cnc2c1c(=O)[nH]c(=O)n2C`, the outcome was inactive.

Consider `CCCCCCCC(=O)OC`, for which the result was inactive.

For `CC1=C(C)S(=O)(=O)CCS1(=O)=O`, the result was inactive.

As to `CC(C)c1cccc(C(C)C)c1`, the outcome was inactive.

Take `CCCCc1nc2cccnc2n1Cc1ccc(-c2ccccc2-c2nnn[nH]2)cc1`: the half-maximal activity concentration (AC50) is 27.4 µM (active).

With `CCCCOC(=O)CCCCC(=O)OCCCC`, the compound was called inactive.

Take `Cc1c(C)c2c(c(C)c1O)CCC(C)(COc1ccc(CC3SC(=O)NC3=O)cc1)O2` (stereo not given): the AC50 was 3.5 µM (active).

With `O=Cc1ccccc1C=O`, the outcome was inactive.

For `CCCCCCC(CCCCCCCCCCC(=O)OCC(COC(C)=O)OC(C)=O)OC(C)=O` (stereo not given), the outcome was inactive.

In the case of `NCCOCCOCCN`, the compound was classed as inactive.

`OCC(CO)n1cnc(-c2ccc(F)cc2)c1-c1ccnc(Oc2ccccc2)n1`: the AC50 is 6.83 µM (active).

On to `COC(=O)CCC(=O)OC`, for which the compound was classed as inactive.

In the case of `CC(=O)S[C@H](C(=O)N[C@H]1Cc2ccccc2[C@H]2CCC[C@@H](C(=O)O)N2C1=O)C(C)C`, the compound was classed as inactive.

As for `Cc1cc(SC2=C(O)C[C@@](CCc3ccc(N)cc3)(C(C)C)OC2=O)c(C(C)(C)C)cc1CO`, the AC50 is 1.65 µM (active).

`O=C1OC(c2ccc(O)cc2)(c2ccc(O)cc2)c2ccccc21`: the AC50 was 0.604 µM (active).

As to `NC(=Nc1ccccc1)Nc1ccccc1`, the compound was called inactive.

`CS(=O)(=O)c1ccc([C@@H](C[C@H]2CCC(=O)C2)C(=O)Nc2cnccn2)cc1Cl`: the outcome was inactive.

Regarding `CN(C)C(=O)NC1(c2ccccc2)CCN(CCC[C@]2(c3ccc(Cl)c(Cl)c3)CCCN(C(=O)c3ccccc3)C2)CC1`, the AC50 is 0.554 µM (active).

As for `NC1CCCCC1`, the result was inactive.

For the compound `CCCCCCCCCC[N+](C)(C)[O-]`, the compound was classed as inactive.

As for `CN(C)CCCN1c2ccccc2Sc2ccc(Cl)cc21`, the outcome was inactive.

Consider `CCCCCCC(C=O)=Cc1ccccc1`, for which the result was inactive and the AC50 is 100 µM (active).

In the case of `Cc1cc(Cc2ccc(N)c(C)c2)ccc1N`, the compound was called inactive.

`O=C1NC(=O)C(c2ccccc2)(c2ccccc2)N1`: the compound was called inactive.

As for `CC(=O)[C@@]1(O)CC[C@H]2[C@@H]3CCC4=CC(=O)CC[C@]4(C)[C@H]3CC[C@@]21C`, the outcome was inactive.

Take `Nc1nc(Cl)nc2c1ncn2[C@H]1C[C@H](O)[C@@H](CO)O1`: the compound was called inactive.

Consider `O=C(NS(=O)(=O)/C=C/c1cccs1)c1ccc(F)cc1Br`, for which the concentration at half-maximal activity (AC50) is 11.4 µM (active).

In the case of `C/C=C/c1ccc(OC)cc1`, the outcome was inactive.

On to `Cc1ccc(-c2cc(C(F)(F)F)nn2-c2ccc(S(N)(=O)=O)cc2)cc1`, for which the result was inactive.

Take `NC=O`: the compound was called inactive.

For the compound `CC(C)OC(=O)C(C)(C)Oc1ccc(C(=O)c2ccc(Cl)cc2)cc1`, the concentration at half-maximal activity (AC50) was 5.53 µM (active).

For `O=C(O)c1cccnc1`, the compound was classed as inactive.

In the case of `C/C=C/C=C/C(=O)O`, the result was inactive.
